Where “and” joins values, the source holds several entries; their conditions need not be identical. Equal entries are not always repeated. Hit rate of the full screen: of about 5,500 compounds, about 2,000 (36%) were called active. Not shown: some 18% with an inconclusive outcome. The list shows a part of the results. Values without a mark were called inactive. Rule as the data show it: active = normalized growth mostly below about 0.91 (no sharp cut-off); inconclusive = no clear call, values can overlap the other calls; inactive = mostly above about 0.92.
Test: chemical genetic growth profiling, strain panel (AID 1159580);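 also: tested at 20 µM; growth read once vehicle control cultures reached saturation at 30 °C; 1 = growth at the plate median or of vehicle wells; lower values mean less growth of the strain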
Conditions: S. cerevisiae deletion strains, growth OD

ClC1=C(Cl)C2(Cl)C3C(Cl)C=CC3C1(Cl)C2(Cl)Cl (configuration not stated)
normalized growth (locus YAL013W, strain DEP1, hits give low values): 0.999 | normalized growth (locus YAL021C, strain ccr4, hits give low values): 0.99 | normalized growth (locus YAL026C, strain drs2, hits give low values): 0.999 | normalized growth (locus YAL030W, strain snc1, hits give low values): 1.01 | normalized growth (locus YBL061C, strain skt5, hits give low values): 1.01 | normalized growth (locus YBR009C, strain hhf1, hits give low values): 0.983 | normalized growth (locus YBR021W, strain FUR4, hits give low values): 0.987 | normalized growth (locus YBR023C, strain chs3, hits give low values): 0.998 | normalized growth (locus YBR171W, strain sec66, hits give low values): 0.994 | normalized growth (locus YBR229C, strain ROT2, hits give low values): 0.991 | normalized growth (locus YBR231C, strain swc5, hits give low values): 0.999 | normalized growth (locus YBR279W, strain paf1, hits give low values): 1 | normalized growth (locus YCL011C, strain gbp2, hits give low values): 0.996 | normalized growth (locus YCL016C, strain dcc1, hits give low values): 0.998 | normalized growth (locus YCL029C, strain bik1, hits give low values): 0.965 | normalized growth (locus YCL061C, strain MRC1, hits give low values): 0.996 | normalized growth (locus YCL069W, strain vba3, hits give low values): 1.01 | normalized growth (locus YCR088W, strain abp1, hits give low values): 0.998 | normalized growth (locus YDL005C, strain med2, hits give low values): 1.01 | normalized growth (locus YDL035C, strain GPR1, hits give low values): 0.962 | normalized growth (locus YDL040C, strain nat1, hits give low values): 1.01 | normalized growth (locus YDL074C, strain BRE1, hits give low values): 1 | normalized growth (locus YDL101C, strain DUN1, hits give low values): 0.989 | normalized growth (locus YDL134C, strain PPH21, hits give low values): 0.99 | normalized growth (locus YDL185W, strain tfp1, hits give low values): 0.983 | normalized growth (locus YDL192W, strain arf1, hits give low values): 0.98 | normalized growth (locus YDR001C, strain nth1, hits give low values): 1 | normalized growth (locus YDR069C, strain doa4, hits give low values): 0.981 | normalized growth (locus YDR101C, strain arx1, hits give low values): 0.992 | normalized growth (locus YDR137W, strain rgp1, hits give low values): 0.925 | normalized growth (locus YDR150W, strain NUM1, hits give low values): 0.995 | normalized growth (locus YDR159W, strain sac3, hits give low values): 0.817 (active) | normalized growth (locus YDR162C, strain NBP2, hits give low values): 0.999 | normalized growth (locus YDR195W, strain ref2): 0.913 | normalized growth (locus YDR297W, strain sur2, hits give low values): 1 | normalized growth (locus YDR318W, strain mcm21, hits give low values): 0.978 | normalized growth (locus YDR334W, strain swr1, hits give low values): 1.02 | normalized growth (locus YDR335W, strain msn5, hits give low values): 1.01 | normalized growth (locus YDR388W, hits give low values): 0.974 | normalized growth (locus YDR392W, strain spt3, hits give low values): 0.975 | normalized growth (locus YDR502C, strain sam2, hits give low values): 0.984 | normalized growth (locus YEL003W, strain gim4, hits give low values): 0.995 | normalized growth (locus YEL037C, strain rad23, hits give low values): 1.01 | normalized growth (locus YEL061C, strain CIN8 (second series), hits give low values): 1.01 | normalized growth (locus YEL061C, strain CIN8, hits give low values): 1 | normalized growth (locus YER015W, strain faa2, hits give low values): 0.992 | normalized growth (locus YER016W, strain bim1, hits give low values): 1 | normalized growth (locus YER110C, hits give low values): 0.978 | normalized growth (locus YER111C, strain swi4, hits give low values): 1 | normalized growth (locus YER155C, strain BEM2 (second series), hits give low values): 0.998 | normalized growth (locus YER155C, strain BEM2, hits give low values): 1.01 | normalized growth (locus YER167W, strain BCK2, hits give low values): 0.98 | normalized growth (locus YFR010W, strain ubp6, hits give low values): 0.995 | normalized growth (locus YGL078C, strain dbp3, hits give low values): 0.988 | normalized growth (locus YGL086W, strain mad1, hits give low values): 0.99 | normalized growth (locus YGL167C, strain pmr1, hits give low values): 0.998 | normalized growth (locus YGL173C, strain kem1, hits give low values): 0.993 | normalized growth (locus YGL227W, strain vid30, hits give low values): 1 | normalized growth (locus YGL240W, strain doc1, hits give low values): 0.986 | normalized growth (locus YGL248W, strain PDE1, hits give low values): 0.991 | normalized growth (locus YGL253W, strain hxk2, hits give low values): 0.999 | normalized growth (locus YGR078C, strain PAC10, hits give low values): 0.993 | normalized growth (locus YGR135W, strain pre9, hits give low values): 0.982 | normalized growth (locus YGR229C, strain SMI1, hits give low values): 0.985 | normalized growth (locus YGR252W, strain gcn5, hits give low values): 0.957 | normalized growth (locus YHR013C, strain ard1, hits give low values): 0.904 | normalized growth (locus YHR027C, strain rpn1, hits give low values): 0.995 | normalized growth (locus YHR030C, strain SLT2, hits give low values): 1 and 1.04 | normalized growth (locus YHR079C, strain IRE1 (second series), hits give low values): 0.973 | normalized growth (locus YHR079C, strain IRE1, hits give low values): 1 | normalized growth (locus YHR094C, strain hxt1, hits give low values): 0.988 | normalized growth (locus YHR129C, strain ARP1, hits give low values): 0.997 | normalized growth (locus YHR142W, strain chs7, hits give low values): 0.996 | normalized growth (locus YHR200W, strain rpn10, hits give low values): 0.987 | normalized growth (locus YIL066C, strain RNR3, hits give low values): 0.971 | normalized growth (locus YIL073C, strain SPO22, hits give low values): 0.922 | normalized growth (locus YIL125W, strain kgd1, hits give low values): 1 | normalized growth (locus YIR030C, strain dcg1, hits give low values): 0.989 | normalized growth (locus YJL092W, strain hpr5, hits give low values): 0.998 | normalized growth (locus YJL095W, strain BCK1 (second series), hits give low values): 1 | normalized growth (locus YJL095W, strain BCK1, hits give low values): 1.03 and 1.04 | normalized growth (locus YJL115W, strain asf1, hits give low values): 0.995 | normalized growth (locus YJL129C, strain trk1, hits give low values): 0.854 (active) | normalized growth (locus YJL134W, strain LCB3, hits give low values): 0.984 | normalized growth (locus YJL154C, strain vps35, hits give low values): 1 | normalized growth (locus YJL164C, strain tpk1, hits give low values): 0.953 | normalized growth (locus YJL166W, strain qcr8, hits give low values): 0.943 | normalized growth (locus YJL168C, strain set2, hits give low values): 0.977 | normalized growth (locus YJL187C, strain SWE1 (second series), hits give low values): 0.989 | normalized growth (locus YJL187C, strain SWE1, hits give low values): 1.01 | normalized growth (locus YJR043C, strain POL32, hits give low values): 0.997 | normalized growth (locus YJR066W, strain TOR1, hits give low values): 0.961

— PubChem BioAssay AID1159580 (chemical genetic matrix, 2015)
